# In the supplement of paper PMC4166925:
# ± gives the standard deviation of the averaged measurements. Over roughly 33,000 sequences, “E-score (dimensionless, -0.5 to 0.5)” has its median near -0.046; the highest 2% begin near 0.36. Only a selection was taken, and the highest values are over-represented in it overall.
# Test system: T1, SpTbr T-box DNA-binding domain (GST fusion)
# T1 sequence: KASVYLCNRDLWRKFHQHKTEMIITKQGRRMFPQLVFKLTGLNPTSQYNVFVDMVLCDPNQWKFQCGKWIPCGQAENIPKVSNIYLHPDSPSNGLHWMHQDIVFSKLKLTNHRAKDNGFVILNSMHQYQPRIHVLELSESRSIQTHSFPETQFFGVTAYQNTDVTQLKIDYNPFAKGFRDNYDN
# Assay: PBM E-score of 8-mer (E-score (dimensionless, -0.5 to 0.5)); Tbr is Tbrain of the sea star Patiria miniata (Pm) or the sea urchin Strongylocentrotus purpuratus (Sp); higher = stronger binding preference
# Conditions: the construct has about 5 more residues each side
# Outline: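 Primer extension turned Universal Agilent oligonucleotide arrays double-stranded. They were incubated with 200 nM protein in PBS (pH 7.5); the protein was a GST-fused Tbr T-box DNA-binding domain expressed in BL21 E. coli at 20 °C and purified on glutathione. Every ungapped 8-mer was scored from the scanned, quantified probe intensities, and the Universal PBM Analysis Suite gave each an enrichment E-score averaged over duplicate arrays.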
row,Sequence,PBM E-score of 8-mer
1,CTTTCGCA,0.421 ± 0.015
2,GATCACAC,0.479 ± 0.01
3,ATGCGACA,0.285 ± 0.0073
4,CTCACATC,0.377 ± 0.013
5,GCGCGAGA,0.3663 ± 0.0029
6,AGAGAGAG,0.0384 ± 0.024
7,GTGCGATA,0.427 ± 0.0042
8,GAGCCCCA,-0.124 ± 0.065
9,GGTGCTAC,0.42 ± 0.007
10,ACTGAGGA,-0.0611 ± 0.02
11,CGTAACAC,0.3104 ± 0.0022
12,TGTGACAA,0.412 ± 0.0055
13,ATCTGGCG,0.0377 ± 0.0091
14,ATCACGCA,0.19 ± 0.026
15,AGTGACAA,0.397 ± 0.014
16,AGGGACTA,-0.1367 ± 0.00023
17,GGATAGAC,-0.202 ± 0.041
18,TCCGCGAA,0.2876 ± 0.00083
19,AACTCTGA,-0.0644 ± 8.5e-05
20,AGTGACGA,0.329 ± 0.029
21,GATAACGC,0.288 ± 0.011
22,AGCCTCAC,0.178 ± 0.015
23,AGTTGACC,-0.106 ± 0.098
24,CACCTGGA,0.297 ± 0.025
25,ATTCTACA,-0.0365 ± 0.019

row,Sequence,PBM E-score of 8-mer
1,CGCTCACC,0.0959 ± 0.018
2,GAGCAGTA,-0.00784 ± 0.039
3,ACACATTC,0.38 ± 0.022
4,ATGTGAGG,0.28 ± 0.041
5,CCAACTCA,-0.0818 ± 0.049
6,AAGCTCTA,-0.245 ± 0.027
7,ACTGACAC,0.349 ± 0.011
8,CACGCAGA,0.0713 ± 0.028
9,AAGCCCGG,-0.24 ± 0.028
10,CTTAGTGA,0.0752 ± 0.0019
11,ACACCCCC,0.363 ± 0.015
12,ACCTCACC,0.224 ± 0.017
13,CTTTGCAA,0.0361 ± 0.021
14,ACTGATGG,-0.00902 ± 0.051
15,AAGCGCGA,0.369 ± 0.007
16,CTGCCAAC,0.0901 ± 0.035
17,CACCTGCA,0.346 ± 0.0038
18,GCGCGCCA,0.133 ± 0.087
19,ATTCACTG,0.0169 ± 0.045
20,AACCTTCA,-0.0641 ± 0.013
21,ATCACCTG,0.304 ± 0.022
22,AGCTAGCT,0.0778 ± 0.066
23,CGTCAAAG,0.228 ± 0.028
24,AGAGTTCG,-0.121 ± 0.068
25,CATGGGCC,-0.352 ± 0.015

row,Sequence,PBM E-score of 8-mer
1,GTCGAGCA,0.0707 ± 0.028
2,GGAGCAAC,0.0231 ± 0.049
3,ACGAACCG,0.192 ± 0.063
4,AACAAGTG,0.298 ± 0.035
5,CACAACAC,0.3898 ± 0.0017
6,AACCTCGA,-0.0446 ± 0.051
7,AGATGACG,0.125 ± 0.029
8,AAGAGAGA,-0.141 ± 0.03
9,AACACGTG,0.36 ± 0.008
10,ATCACGCG,0.357 ± 0.012
11,ATCGACAG,0.286 ± 0.005
12,ACACCTGT,0.4669 ± 0.0038
13,GTGTCAAA,0.444 ± 0.0081
14,ATCACCTA,0.321 ± 0.065
15,TACAGCGA,-0.193 ± 0.038
16,CCCACTCG,0.05 ± 0.13
17,AAACCTAG,0.0536 ± 0.035
18,CTCGCTAA,0.232 ± 0.043
19,TACTTGGA,-0.311 ± 0.035
20,AGGTGTTG,0.482 ± 0.0055
21,CAGACCCA,-0.0355 ± 0.018
22,CCACAACC,0.113 ± 0.015
23,ACACTTGC,0.4 ± 0.0054
24,AATGTTAT,0.0346 ± 0.014
25,ACACGTCG,0.372 ± 0.0071

row,Sequence,PBM E-score of 8-mer
1,AGCTGTGC,0.214 ± 0.041
2,ACTCACAG,0.313 ± 0.011
3,AAGCTATA,-0.0728 ± 0.05
4,CCCCAGCG,-0.148 ± 0.02
5,GCGCGACA,0.3438 ± 0.0009
6,GGTGTAAA,0.436 ± 0.012
7,ACACCTGA,0.4627 ± 0.0023
8,TCTTCACA,0.395 ± 0.015
9,CTCGCGAA,0.389 ± 0.012
10,ACAAAGCC,-0.0854 ± 0.036
11,ATCAAGAA,-0.219 ± 0.094
12,ACTTGACT,0.0832 ± 0.1
13,AGGAGAGG,-0.247 ± 0.019
14,GCGCGAAA,0.4374 ± 0.0039
15,CACTCAGG,-0.0871 ± 0.041
16,ATCGCAAG,0.177 ± 0.03
17,ATTTGGGC,-0.181 ± 0.017
18,ATTAGCAC,0.368 ± 0.038
19,CGACGCGA,0.159 ± 0.068
20,GGCGCGAA,0.463 ± 0.011
21,AACCTTTC,-0.0391 ± 0.099
22,ACGAAAGT,0.00641 ± 0.0039
23,AAAAGGTC,-0.00656 ± 0.018
24,CGGTGTAA,0.216 ± 0.014
25,CGTGTCGC,0.254 ± 0.045

row,Sequence,PBM E-score of 8-mer
1,CAGAAACC,-0.106 ± 0.08
2,CTTCCAGA,-0.22 ± 0.011
3,AAGTGACA,0.427 ± 0.013
4,AGCAGGTA,-0.132 ± 0.031
5,CGTAAGTA,0.169 ± 0.0079
6,CACCTAAC,0.387 ± 0.018
7,TCTGTTAA,0.131 ± 0.02
8,GGTGAGAC,0.3819 ± 0.0012
9,AACACCAC,0.344 ± 0.015
10,AGGCGCAT,-0.182 ± 0.024
11,GGTCGATA,0.0927 ± 0.012
12,CAAGGTTC,0.047 ± 0.016
13,CCTCCACG,0.0268 ± 0.029
14,AGTCCTTG,-0.0449 ± 0.074
15,CGACCTGC,0.177 ± 0.026
16,CATTCACG,0.238 ± 0.024
17,GCTCATAC,-0.0299 ± 0.01
18,CAGCTCGG,-0.132 ± 0.057
19,AGGGAGCC,-0.14 ± 0.027
20,GCAGGTGA,0.414 ± 0.011
21,CAGCCTCC,-0.239 ± 0.021
22,CTTTTCGA,-0.087 ± 0.018
23,CCGTGTGA,0.381 ± 0.017
24,ATGGTGCG,0.206 ± 0.037
25,AACAACAT,0.187 ± 0.02

row,Sequence,PBM E-score of 8-mer
1,TGTCAAAA,0.289 ± 0.021
2,ATGCTCCG,-0.0668 ± 0.061
3,ACACCCGG,0.317 ± 0.042
4,AGGAGTAT,-0.223 ± 0.0026
5,CCCACCCG,0.0685 ± 0.054
6,GGTTATAC,0.0871 ± 0.041
7,CCTCACAA,0.233 ± 0.0063
8,CCCGACAC,0.367 ± 0.017
9,CACCTATG,0.427 ± 0.011
10,ACGGTGTG,0.3578 ± 0.0014
11,ACATGGGG,-0.06449 ± 0.00059
12,GCGAACGA,0.283 ± 0.035
13,ACGAAAGA,-0.0823 ± 0.0021
14,CAGCAACC,-0.109 ± 0.025
15,AAGGGCCA,-0.259 ± 0.0051
16,AGGCAGAC,-0.227 ± 0.0024
17,GGATACAA,0.0747 ± 0.011
18,TGTGAGAA,0.4336 ± 0.0026
19,AACACATC,0.375 ± 0.012
20,ACTCACCA,-0.0326 ± 0.014
21,CGGAGCCA,-0.164 ± 0.067
22,CATCGCAG,0.109 ± 0.046
23,TGCGTTAA,0.208 ± 0.026
24,AGTTCGCA,0.3728 ± 0.00053
25,CGTGCGAC,0.238 ± 0.029

row,Sequence,PBM E-score of 8-mer
1,CAGCTAGG,0.101 ± 0.087
2,GCCCGACC,-0.213 ± 0.054
3,GTGAGAGA,0.339 ± 0.0054
4,CGCTAACG,0.373 ± 0.0088
5,CATGCCCC,-0.219 ± 0.047
6,AACAGAGT,-0.0053 ± 0.1
7,ATTACGCG,0.19 ± 0.028
8,CTGTGACC,0.142 ± 0.026
9,ATCTAGAA,-0.151 ± 0.049
10,ACGGTGTA,0.137 ± 0.026
11,AGTGTGTG,0.36 ± 0.023
12,GATTTCAC,0.332 ± 0.023
13,GACACCTA,0.4778 ± 0.0018
14,CTCAACAC,0.269 ± 0.022
15,GGGCGAAC,-0.0364 ± 0.016
16,CCACGTGC,0.114 ± 0.074
17,ACGTGTGC,0.253 ± 0.017
18,CGTGCCAC,0.254 ± 0.041
19,GAATCTTA,-0.197 ± 0.05
20,CCGCGAAA,0.32 ± 0.025
21,CTACCGAG,-0.07 ± 0.013
22,ACCGTCCG,-0.0723 ± 0.023
23,CGTGCACG,0.00996 ± 0.044
24,CGACACGA,0.174 ± 0.041
